Laboratory results published in PubChem BioAssay.

test: small-molecule microarray binders of probe aEGFR, primary screen, biochemical, biotinylated probe, 635/667 nm fluorescence (AID 1097); conditions: higher = more signal;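 note: probe is a biotinylated anti-EGFR antibody binding compounds printed on slides; score combines fluorescence near 667 nm and signal to noise of each spot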

| Compound | composite z-score |
| --- | --- |
| CC(C)CNC(=O)[C@@]1(C)c2ccccc2C(=O)N(Cc2cc(F)cc(C(F)(F)F)c2)[C@H]1c1ccc(CO)cc1 | -0.165 |
| NCCCC[C@@H]1NC(=O)[C@H]2C[C@@H](C(=O)O)[C@@H](c3cccc(OCCO)c3)N2C1=O | 0.703 |
| CC(C)C[C@@H]1NC(=O)[C@H]2C[C@@H](C(=O)NCCCCCNC(=O)CS)[C@@H](c3ccc(O)cc3)N2C1=O | -0.0007 |
| CO[C@H]1O[C@H](CO)[C@@H](OC(=O)Nc2ccccc2)[C@@H]2OC(=O)[C@H](Cc3ccccc3)C/C=C/C[C@@H](Cc3ccccc3)C(=O)O[C@@H]12 | 0.0308 |
| CC(C)CNC(=O)[C@@H]1c2ccccc2C(=O)N(Cc2ccccc2Cl)[C@H]1c1ccc(CO)cc1 | -0.239 |
| CCc1cccc(NC(=O)O[C@H]2[C@H](OC(=O)Nc3ccc4c(c3)OCO4)[C@H](OC(=O)Nc3ccc4c(c3)OCO4)[C@@H](OC)O[C@@H]2CO)c1 | -0.13 |
| CCN(CC)c1ccc(N2CC=CC34O[C@@H]5C=CCOC(=O)[C@@H]5[C@H]3C(=O)N(CCCO)[C@@H]4C2=O)cc1 (stereo not given in full) | -0.188 |
| C=C(CCCC)/C(=C/C[C@H](OC(C)=O)c1cccc(OCCO)c1)c1cc(C(=O)OC)ccc1OC | -0.154 |
| C=C(COC)/C(=C/C[C@H](OC(=O)c1ccncc1)c1ccc(OCCO)cc1)c1cc(C(=O)OC)ccc1OC | -0.0828 |
| NC(=O)NCC#Cc1ccc2c(c1)[C@]1(C(=O)N2)[C@H](C(=O)Nc2nc3ccccc3s2)[C@H]2C(=O)O[C@H](c3ccccc3)[C@H](c3ccccc3)N2[C@@H]1c1ccc(OCCO)cc1 | -0.138 |
| C=CCNC(=O)[C@H]1[C@@H]2C(=O)O[C@@H](c3ccccc3)[C@@H](c3ccccc3)N2[C@@H](c2ccc(O)cc2)[C@]12C(=O)Nc1ccc(C#CC3=CCCCC3)cc12 | -0.17 |
| C=CCC(OC(C)=O)[C@@H]1[C@@H](N(Cc2cccc3ccccc23)C(=O)c2ccc(-c3ccccc3)cc2)c2cc(OCCCO)ccc2N1C(=O)c1ccc2ccccc2n1 (stereo not given in full) | -0.0271 |
| O=C1c2ccccc2[C@](Cc2ccccc2I)(C(=O)O)[C@H](c2ccc(CO)cc2)N1Cc1ccccc1 | -0.027 |
| CC(C)[C@@H](C(=O)O)n1cc(-c2ccccc2)nn1 | 0.125 |
| C/C=C/CN(C(=O)C#Cc1ccccc1)[C@H](CO[Si](C)(C)C(C)(C)C)c1ccccc1 | -0.595 |
| COCCOC(=O)N1C(=O)[C@@]2(c3cc(C#CCCO)ccc31)[C@H](c1ccc(O)cc1)N1[C@H](c3ccccc3)[C@H](c3ccccc3)OC(=O)[C@H]1[C@@H]2C(=O)N1CCc2cc(OC)c(OC)cc2C1 | 0.122 |
| Cc1ccc(S[C@]2(C(=O)NC3CC3)CC(=O)N(Cc3cc(C(F)(F)F)cc(C(F)(F)F)c3)[C@@H]2c2ccc(CO)cc2I)cc1 | 0.395 |
| C[N+](C)(C)CCCC[C@@H]1NC(=O)[C@H]2C[C@@H](C(=O)NCCCCCNC(=O)CS)[C@@H](c3ccc(O)cc3)N2C1=O | -0.0583 |
| CC[C@H](C)C(=O)O[C@H]1CC[C@]2(C)C3=C(CCC2C1(C)C)[C@]1(C)CC[C@H]([C@H](C)CCCC(C)C)[C@@]1(C)CC3 (stereo not given in full) | -0.0431 |
| COCCOC(=O)N1C(=O)[C@@]2(c3cc(C#CCC(C(=O)OC)C(=O)OC)ccc31)[C@H](C(=O)N1CCCCCCC1)[C@H]1C(=O)O[C@H](c3ccccc3)[C@H](c3ccccc3)N1[C@@H]2c1ccccc1OCCO | 1.06 |
| C=CCOC(=O)[C@H]1[C@@H]2C(=O)O[C@@H](c3ccccc3)[C@@H](c3ccccc3)N2[C@@H](c2ccc(OCCOC(=O)[C@H]3C[C@H]4C(=O)NCC(=O)N4[C@H]3c3ccc(O)cc3)cc2)[C@]12C(=O)Nc1ccc(I)cc12 | -0.0531 |
| CC#CCO[Si](C#CCCCCCC)(C(C)C)C(C)C | -0.466 |
| CC(c1ccccc1)C(O)C1C=CC2C(=O)N(c3ccccc3)C(=O)C2N1Nc1ccc(C#N)cc1 (stereo not given) | 0.066 |
| O=C1c2ccccc2[C@@]2(Cc3ccccc3N(Cc3ccccc3)C2=O)[C@H](c2ccc(CO)cc2)N1Cc1ccccc1 | -0.218 |
| CC(C)CNC(=O)[C@@H]1c2ccccc2C(=O)N(CC23CC4CC(CC(C4)C2)C3)[C@H]1c1ccc(CO)cc1 | -0.146 |
